Reference: the supplement of paper PMC10849652
Targets with a hit are over-represented here; the source holds about 7,900 in all. About 0.6% of all pairs of compound and target were hits. Unmarked numbers belong to inactive results.

Tests used:
Experiment in all cases: log2 fold change, soluble protein after heating vs DMSO (PISA); higher = thermal stabilisation; K562 cells, 10 uM, 30 min; active = over 0.2 and 3.5 SD of the protein, either way, in both replicates (recomputed)
[1] = compound: CS(=O)(=O)c1ccc(-c2cnc(N)c(C(=O)Nc3ccccc3)n2)cc1
Outline: (§1)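 K562 cells at 2×10^6 cells/mL were given 10 μM compound for 30 min. Aliquots then went through 3 min of heating across 48°C-58°C, were pooled, and were extracted in PBS with 0.5% NP-40 at 4°C, and the supernatant after 21,000xg for 90 min was quantified by TMTpro 16plex LC-MS/MS with channel sums equalised. Thermal stability relative to control samples, from duplicates, is given as log2 fold change.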

crizotinib = compound: C[C@@H](Oc1cc(-c2cnn(C3CCNCC3)c2)cnc1N)c1c(Cl)ccc(F)c1Cl [crizotinib]
Outline: as §1

[2] = compound: C[C@@H]1COCCN1C2=NC(=NC(=C2)C3(CC3)S(=O)(=O)C)C4=C5C=CNC5=CC=C4
Outline: as §1

[3] = compound: C[C@H](C1=CC=C(C=C1)C(=O)NC2=C3C=CNC3=NC=C2)N
Outline: as §1

duvelisib = compound: C[C@H](Nc1ncnc2nc[nH]c12)c1cc2cccc(Cl)c2c(=O)n1-c1ccccc1 [duvelisib]
Outline: as §1

gandotinib = compound: Cc1cc(Nc2cc(CN3CCOCC3)c3nc(C)c(Cc4ccc(Cl)cc4F)n3n2)n[nH]1 [gandotinib]
Outline: as §1

tozasertib = compound: Cc1cc(Nc2cc(N3CCN(C)CC3)nc(Sc3ccc(NC(=O)C4CC4)cc3)n2)n[nH]1 [tozasertib]
Outline: as §1

[4] = compound: Cc1cc(SCc2sc(-c3ccc(C(F)(F)F)cc3)nc2C)ccc1OCC(=O)O
Outline: as §1

doramapimod = compound: Cc1ccc(-n2nc(C(C)(C)C)cc2NC(=O)Nc2ccc(OCCN3CCOCC3)c3ccccc23)cc1 [doramapimod]
Outline: as §1

ispinesib = compound: Cc1ccc(C(=O)N(CCCN)[C@@H](c2nc3cc(Cl)ccc3c(=O)n2Cc2ccccc2)C(C)C)cc1 [ispinesib]
Outline: as §1

UniProt Q15059, sequence (Q15059 whole entry, looked up): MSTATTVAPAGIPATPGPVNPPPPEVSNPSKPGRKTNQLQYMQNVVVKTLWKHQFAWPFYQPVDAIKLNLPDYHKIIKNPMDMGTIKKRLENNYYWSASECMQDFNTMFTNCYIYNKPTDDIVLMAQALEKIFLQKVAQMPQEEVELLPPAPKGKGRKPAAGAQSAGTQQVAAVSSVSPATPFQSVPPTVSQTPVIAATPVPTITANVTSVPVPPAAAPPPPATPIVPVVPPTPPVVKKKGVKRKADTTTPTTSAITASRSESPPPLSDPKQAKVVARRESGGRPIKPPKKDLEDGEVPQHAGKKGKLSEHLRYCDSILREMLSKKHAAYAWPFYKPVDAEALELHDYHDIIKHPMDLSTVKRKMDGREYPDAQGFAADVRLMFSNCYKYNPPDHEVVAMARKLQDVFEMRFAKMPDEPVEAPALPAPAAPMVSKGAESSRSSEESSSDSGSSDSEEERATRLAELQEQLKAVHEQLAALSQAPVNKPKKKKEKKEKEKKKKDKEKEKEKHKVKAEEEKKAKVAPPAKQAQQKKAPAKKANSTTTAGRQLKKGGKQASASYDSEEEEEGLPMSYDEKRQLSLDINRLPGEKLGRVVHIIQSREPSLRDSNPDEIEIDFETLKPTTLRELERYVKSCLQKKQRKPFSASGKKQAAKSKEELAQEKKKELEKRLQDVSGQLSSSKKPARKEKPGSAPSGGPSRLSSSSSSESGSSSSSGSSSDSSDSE
UniProt O14965, sequence (O14965 whole entry, looked up): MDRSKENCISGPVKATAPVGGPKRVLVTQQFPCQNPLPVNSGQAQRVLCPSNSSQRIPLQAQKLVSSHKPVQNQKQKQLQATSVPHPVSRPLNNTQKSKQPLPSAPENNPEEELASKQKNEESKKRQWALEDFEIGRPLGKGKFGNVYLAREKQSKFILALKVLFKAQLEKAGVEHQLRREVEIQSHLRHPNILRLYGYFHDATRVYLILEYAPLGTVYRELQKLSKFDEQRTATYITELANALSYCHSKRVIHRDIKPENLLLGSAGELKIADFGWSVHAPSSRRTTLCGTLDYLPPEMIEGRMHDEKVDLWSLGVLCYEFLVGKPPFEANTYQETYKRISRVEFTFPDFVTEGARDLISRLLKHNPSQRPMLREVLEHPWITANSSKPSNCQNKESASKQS
UniProt Q562R1, sequence (Q562R1 whole entry, looked up): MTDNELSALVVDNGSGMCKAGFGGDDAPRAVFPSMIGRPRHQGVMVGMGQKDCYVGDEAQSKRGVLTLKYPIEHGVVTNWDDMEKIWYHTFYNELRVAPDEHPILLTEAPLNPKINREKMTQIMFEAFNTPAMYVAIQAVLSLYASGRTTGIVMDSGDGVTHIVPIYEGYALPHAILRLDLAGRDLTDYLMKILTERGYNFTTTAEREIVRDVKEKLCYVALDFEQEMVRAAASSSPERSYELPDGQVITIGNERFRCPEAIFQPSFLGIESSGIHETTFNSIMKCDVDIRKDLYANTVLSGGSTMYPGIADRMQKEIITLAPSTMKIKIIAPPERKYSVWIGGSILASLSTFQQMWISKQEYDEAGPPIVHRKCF
UniProt Q9UQB8, sequence (Q9UQB8 whole entry, looked up): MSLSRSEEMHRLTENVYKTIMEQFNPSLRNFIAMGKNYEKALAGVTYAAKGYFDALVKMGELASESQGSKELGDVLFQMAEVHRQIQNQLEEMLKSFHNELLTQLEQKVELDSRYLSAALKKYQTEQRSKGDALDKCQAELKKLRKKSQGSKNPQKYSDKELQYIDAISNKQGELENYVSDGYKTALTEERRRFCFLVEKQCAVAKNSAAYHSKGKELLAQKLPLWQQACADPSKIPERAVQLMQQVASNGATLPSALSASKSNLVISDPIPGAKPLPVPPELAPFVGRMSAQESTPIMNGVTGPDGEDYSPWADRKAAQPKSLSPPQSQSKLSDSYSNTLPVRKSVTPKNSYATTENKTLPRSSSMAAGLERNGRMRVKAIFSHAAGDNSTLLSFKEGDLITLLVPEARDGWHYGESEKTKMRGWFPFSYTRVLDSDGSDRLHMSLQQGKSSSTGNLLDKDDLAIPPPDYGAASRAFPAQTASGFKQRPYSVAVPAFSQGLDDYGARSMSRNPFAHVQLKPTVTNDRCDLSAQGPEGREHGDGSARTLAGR
UniProt Q92934, sequence (Q92934 whole entry, looked up): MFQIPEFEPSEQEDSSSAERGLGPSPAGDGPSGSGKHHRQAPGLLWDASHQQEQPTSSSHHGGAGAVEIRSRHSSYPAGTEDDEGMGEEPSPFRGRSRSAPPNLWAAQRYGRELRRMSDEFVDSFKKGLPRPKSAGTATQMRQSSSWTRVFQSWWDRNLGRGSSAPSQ
UniProt Q8NFV4, sequence (Q8NFV4 whole entry, looked up): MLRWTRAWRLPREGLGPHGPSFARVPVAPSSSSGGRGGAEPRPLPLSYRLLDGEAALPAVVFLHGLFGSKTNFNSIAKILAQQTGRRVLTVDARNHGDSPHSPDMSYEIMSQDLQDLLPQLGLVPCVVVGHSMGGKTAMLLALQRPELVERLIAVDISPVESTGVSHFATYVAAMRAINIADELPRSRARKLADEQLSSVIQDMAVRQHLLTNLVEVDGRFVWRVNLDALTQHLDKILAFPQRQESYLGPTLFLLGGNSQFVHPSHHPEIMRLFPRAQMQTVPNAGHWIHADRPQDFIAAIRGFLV
UniProt P42331, sequence (P42331 whole entry, looked up): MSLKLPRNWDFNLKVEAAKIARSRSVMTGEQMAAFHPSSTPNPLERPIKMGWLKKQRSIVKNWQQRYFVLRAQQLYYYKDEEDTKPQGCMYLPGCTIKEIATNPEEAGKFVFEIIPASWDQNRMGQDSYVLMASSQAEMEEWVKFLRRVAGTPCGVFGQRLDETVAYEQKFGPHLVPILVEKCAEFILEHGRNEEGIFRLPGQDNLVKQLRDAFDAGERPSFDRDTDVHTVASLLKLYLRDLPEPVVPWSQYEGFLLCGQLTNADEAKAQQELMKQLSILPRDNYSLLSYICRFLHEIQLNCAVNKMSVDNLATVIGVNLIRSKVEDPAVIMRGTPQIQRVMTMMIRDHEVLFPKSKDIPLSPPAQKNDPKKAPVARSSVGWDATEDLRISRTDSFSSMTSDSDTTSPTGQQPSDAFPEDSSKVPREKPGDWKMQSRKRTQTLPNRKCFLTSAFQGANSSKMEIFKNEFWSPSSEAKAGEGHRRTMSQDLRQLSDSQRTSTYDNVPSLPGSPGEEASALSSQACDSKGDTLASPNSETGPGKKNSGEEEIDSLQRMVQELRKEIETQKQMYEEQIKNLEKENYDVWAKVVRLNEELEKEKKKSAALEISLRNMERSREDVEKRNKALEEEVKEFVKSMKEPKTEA
UniProt Q14457, sequence (Q14457 whole entry, looked up): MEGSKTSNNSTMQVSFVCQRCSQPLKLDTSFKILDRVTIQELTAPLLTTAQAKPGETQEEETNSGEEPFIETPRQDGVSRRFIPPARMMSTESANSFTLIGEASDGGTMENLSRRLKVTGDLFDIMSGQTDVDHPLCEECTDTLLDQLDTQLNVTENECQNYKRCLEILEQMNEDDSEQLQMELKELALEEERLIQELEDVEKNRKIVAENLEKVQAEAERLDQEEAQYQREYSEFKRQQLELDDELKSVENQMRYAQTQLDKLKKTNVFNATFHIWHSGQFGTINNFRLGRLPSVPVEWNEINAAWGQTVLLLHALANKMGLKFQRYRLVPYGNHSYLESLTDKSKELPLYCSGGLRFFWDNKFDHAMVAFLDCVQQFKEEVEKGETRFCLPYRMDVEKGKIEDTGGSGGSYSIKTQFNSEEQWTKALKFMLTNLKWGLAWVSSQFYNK
UniProt Q9BTE6, sequence (Q9BTE6 whole entry, looked up): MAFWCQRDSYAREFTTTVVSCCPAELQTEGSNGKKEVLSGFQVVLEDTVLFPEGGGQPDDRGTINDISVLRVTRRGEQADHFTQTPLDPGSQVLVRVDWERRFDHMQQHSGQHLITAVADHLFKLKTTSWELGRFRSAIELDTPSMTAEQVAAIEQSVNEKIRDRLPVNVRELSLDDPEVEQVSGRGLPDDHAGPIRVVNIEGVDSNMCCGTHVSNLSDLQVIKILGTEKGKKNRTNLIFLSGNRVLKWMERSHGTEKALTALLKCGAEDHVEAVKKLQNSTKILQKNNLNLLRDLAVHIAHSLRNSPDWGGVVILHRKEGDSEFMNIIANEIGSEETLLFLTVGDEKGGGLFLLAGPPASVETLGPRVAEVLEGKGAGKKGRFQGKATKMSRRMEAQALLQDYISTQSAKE
UniProt Q9H7T9, sequence (Q9H7T9 whole entry, looked up): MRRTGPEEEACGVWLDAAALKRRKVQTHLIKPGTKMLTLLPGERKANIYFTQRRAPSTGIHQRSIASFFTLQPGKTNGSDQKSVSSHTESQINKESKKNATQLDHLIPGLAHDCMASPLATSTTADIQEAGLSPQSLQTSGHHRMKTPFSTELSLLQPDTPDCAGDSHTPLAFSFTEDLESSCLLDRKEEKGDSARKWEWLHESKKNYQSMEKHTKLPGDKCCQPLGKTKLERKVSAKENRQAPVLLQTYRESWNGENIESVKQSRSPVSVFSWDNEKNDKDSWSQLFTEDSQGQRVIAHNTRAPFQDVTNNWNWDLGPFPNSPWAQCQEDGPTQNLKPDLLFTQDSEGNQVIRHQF
UniProt Q13825, sequence (Q13825 whole entry, looked up): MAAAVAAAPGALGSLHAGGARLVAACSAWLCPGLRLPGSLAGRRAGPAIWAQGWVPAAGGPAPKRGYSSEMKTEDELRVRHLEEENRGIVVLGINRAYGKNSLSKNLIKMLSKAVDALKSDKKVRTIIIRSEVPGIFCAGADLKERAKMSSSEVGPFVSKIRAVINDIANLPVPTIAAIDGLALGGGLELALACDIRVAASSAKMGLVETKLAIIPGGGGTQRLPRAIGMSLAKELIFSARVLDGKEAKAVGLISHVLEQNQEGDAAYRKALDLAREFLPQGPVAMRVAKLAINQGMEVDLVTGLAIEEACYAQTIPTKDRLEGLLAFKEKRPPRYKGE
UniProt P56211, sequence (P56211 whole entry, looked up): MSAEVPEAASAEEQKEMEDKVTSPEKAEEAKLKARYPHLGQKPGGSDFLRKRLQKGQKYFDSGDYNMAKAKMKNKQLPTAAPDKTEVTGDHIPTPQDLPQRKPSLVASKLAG

Target	log2 fold change [1]	log2 fold change (crizotinib)	log2 fold change [2]	log2 fold change [3]	log2 fold change (duvelisib)	log2 fold change (gandotinib)	log2 fold change (tozasertib)	log2 fold change [4]	log2 fold change (doramapimod)	log2 fold change (ispinesib)
ATP23 (UniProt Q9Y6H3)	-0.002	-0.116	0.044	0.072	-0.124	-0.128	0.002	0.046	-0.051	-0.188
AKT1 (UniProt P31749)	-0.013	-0.104	-0.188	0.135	-0.062	-0.144	0.032	0.298	-0.005	-0.03
ACOX3 (UniProt O15254)	-0.006	-0.091	0.016	0.065	–	–	-0.018	–	0.14	–
AGAP3 isoform 4 (UniProt Q96P47)	-0.041	-0.231	-0.133	0.07	–	–	0.183	–	0.125	-0.069
ADPRH (UniProt P54922)	0.123	0.056	0.201	–	–	0.157	-0.033	–	-0.071	-0.002
APAF1 (UniProt O14727)	-0.045	0.045	0.115	-0.061	0.268	0.047	–	0.119	0.006	-0.181
ARPP19 (UniProt P56211)	-0.017	0.059	0.006	-0.106	-0.082	0.019	-0.031	-0.106	-0.037	0.048
APOH (UniProt P02749)	-0.22	-0.179	–	-0.071	-0.017	-0.747	-0.125	0.458	-0.108	-0.595
APH1A (UniProt Q96BI3)	0.048	-0.151	–	0.021	0.035	-0.075	0.015	-0.036	0.073	–
AKAP8L (UniProt Q9ULX6)	-0.036	-0.049	-0.066	-0.1	-0.03	-0.007	0.039	0.092	0.047	-0.102
ATAD1 (UniProt Q8NBU5)	0.004	0.021	-0.013	0.074	-0.032	0.144	-0.013	0.113	-0.003	-0.063
BAD (UniProt Q92934)	0.171	0.076	0.076	-0.036	0.081	0.018	–	-0.033	0.003	0.025
BECN1 (UniProt Q14457)	0.141	-0.126	0.043	0.093	0.283 (active)	0.138	0.034	-0.066	-0.004	-0.019
ASB6 (UniProt Q9NWX5)	0.019	0.013	-0.025	–	–	0.109	–	–	0.037	-0.143
ACP2 (UniProt P11117)	0.06	-0.051	0.017	-0.016	0.023	-0.071	0	-0.031	0.016	-0.036
BRD3 (UniProt Q15059)	0.117	0.109	–	-0.02	0.193	-0.081	-0.027	-0.037	-0.083	-0.03
BRD2 isoform 2 (UniProt P25440)	0.618	0.006	–	-0.065	0.295	-0.089	0.168	-0.083	0.064	–
BRAF (UniProt P15056)	0.006	0.023	0.034	-0.072	-0.014	-0.013	-0.004	-0.014	–	-0.024
AGRN (UniProt O00468)	-0.078	-0.01	-0.073	-0.021	-0.162	-0.012	0.026	0.24	0.062	0.009

Target	log2 fold change [1]	log2 fold change (crizotinib)	log2 fold change [2]	log2 fold change [3]	log2 fold change (duvelisib)	log2 fold change (gandotinib)	log2 fold change (tozasertib)	log2 fold change [4]	log2 fold change (doramapimod)	log2 fold change (ispinesib)
ARFIP1 isoform 2 (UniProt P53367)	-0.03	-0.266	0.047	–	0.11	-0.112	–	0.081	0.087	–
ATP11A (UniProt P98196)	0.017	0.042	0.032	-0.103	-0.025	0.027	-0.017	-0.055	0.018	0.092
ACVR1 (UniProt Q04771)	0.38	–	0.04	0.642 (active)	0.074	0.109	0.014	-0.061	–	–
AURKA (UniProt O14965)	0.198	–	-0.251	0.066	-0.058	1.01 (active)	–	-0.013	0.051	-0.107
ADD1 isoform 4 (UniProt P35611)	–	0.152	-0.213	0.186	–	-0.153	–	–	-0.075	–
ATXN7L3 isoform 2 (UniProt Q14CW9)	0.001	-0.043	–	–	–	–	–	–	0.169	-0.007
AUNIP isoform 2 (UniProt Q9H7T9)	0.117	–	–	-0.007	0.157	–	-0.203	0.056	–	–
ALDH9A1 (UniProt P49189)	0.084	–	0.061	-0.116	0.002	0.356 (active)	-0.052	0.045	–	-0.243
ADAMTS5 (UniProt Q9UNA0)	0.077	0.084	–	-0.08	0.111	0.178	-0.093	-0.136	0.052	-0.035
BRD4 (UniProt O60885)	0.081	–	0.288	-0.009	0.207	-0.034	0.033	-0.044	–	-0.022
AZI2 (UniProt Q9H6S1)	0.074	–	–	–	–	–	0.329	–	–	-0.019
ADD2 isoform 9 (UniProt P35612)	-0.067	–	–	–	–	–	–	–	–	0.04
ARHGAP25 isoform 4 (UniProt P42331)	–	–	-0.066	0.309	-0.067	-0.056	0.111	0.299	–	–
ATF1 (UniProt P18846)	-0.004	–	0.017	0.073	–	0.067	0.113	–	–	–
AARSD1 (UniProt Q9BTE6)	–	-0.036	–	0.033	-0.258	–	–	0.026	-0.096	–
ARHGAP4 isoform 2 (UniProt P98171)	0.023	–	–	0.212	-0.202	–	0.105	0.131	–	-0.111
BRMS1 (UniProt Q9HCU9)	–	–	-0.034	–	0.049	-0.174	-0.094	-0.046	–	–
ABHD11 (UniProt Q8NFV4)	–	0.149	0.309 (active)	0.057	0.144	0.389 (active)	-0.039	-0.003	0.028	0.029
ACTR3B (UniProt Q9P1U1)	–	-0.005	–	–	–	0.024	-0.02	–	0.158	-0.069

Target	log2 fold change [1]	log2 fold change (crizotinib)	log2 fold change [2]	log2 fold change [3]	log2 fold change (duvelisib)	log2 fold change (gandotinib)	log2 fold change (tozasertib)	log2 fold change [4]	log2 fold change (doramapimod)	log2 fold change (ispinesib)
ATXN3 isoform 1 (UniProt P54252)	–	-0.028	–	0.076	–	-0.028	-0.163	–	0.087	-0.043
ACTBL2 (UniProt Q562R1)	-0.022	–	-0.005	–	-0.091	-0.828	–	-0.299	–	-0.307
BAP18 isoform 3 (UniProt Q8IXM2)	–	–	–	–	–	0.147	0.012	–	–	–
BAIAP2 isoform 4 (UniProt Q9UQB8)	-0.112	–	–	0.29	–	–	0.042	–	–	–
ACSL6 isoform 1 (UniProt Q9UKU0)	-0.055	–	0.164	–	-0.068	-0.145	-0.052	0.157	–	-0.198
ARRDC1 (UniProt Q8N5I2)	0.015	–	-0.097	0.205	-0.263	0.1	-0.075	-0.071	–	-0.082
AKNA (UniProt Q7Z591)	-0.015	–	–	-0.02	–	–	–	–	–	–
AUH (UniProt Q13825)	–	-0.301	–	-0.105	-0.036	-0.127	-0.098	0.135	0.071	-0.069
ANGEL1 (UniProt Q9UNK9)	–	-0.058	–	–	–	–	-0.077	–	-0.028	0.27
AP2S1 (UniProt M0QZ21)	–	–	–	–	–	–	-0.253	–	–	–
BDH2 (UniProt Q9BUT1)	0.035	0.243	–	-0.215	-0.01	0.011	–	0.067	-0.053	0.053
BRAF, A0A2R8Y8E0	–	0.262	–	–	–	–	0.248	–	-0.757 (active)	-0.223
AIF1 (UniProt P55008)	0.008	–	0.11	–	–	–	–	–	–	-0.317
BSCL2 isoform 4 (UniProt Q96G97)	–	–	0.05	-0.007	0.129	-0.086	0.008	0.111	–	–
ATR (UniProt Q13535)	0.063	-0.021	–	0.022	0.004	-0.09	-0.038	0.026	-0.123	0.004
ASS1 (UniProt P00966)	0.033	–	0.017	-0.079	0.039	-0.014	-0.085	-0.062	–	-0.205
BTBD6 (UniProt Q96KE9)	0.117	–	0.033	-0.308	0.125	0.64	-0.105	-0.061	–	0.209
ALDH2 isoform 2 (UniProt P05091)	0.209	–	0.244	–	–	-0.027	-0.224	–	–	-0.214
ALG14 (UniProt Q96F25)	–	-0.034	-0.117	-0.042	0.01	-0.798 (active)	-0.134	-0.002	-0.038	-0.018
